This is an account of results in PubChem BioAssay AID1745848 (National Center for Advancing Translational Sciences (NCATS), 2022).

SMILES strings stand for the structures. About 940 (45%) of roughly 2,100 compounds were called active. Roughly 48% stayed inconclusive and do not appear here. Calls come from the whole dose curve; as a rule, active = well fitted inhibition curve with a large enough effect; inconclusive = small, poorly fitted or top-dose-only effect; inactive = no such curve, though single readings can be large or run the other way. So high a share suggests a set chosen from earlier hits. The list shows a part of the results.
Potency is the fitted concentration of half-maximal effect.

A short description of the experiment: Confirmatory qHTS for Inhibitors of ATXN expression.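 For activity change, negative = inhibition: 0% = DMSO vehicle wells and -100% = medium-only wells without cells.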 Note: nearly all actives have a fitted effect of over 65% in size. The note with it: ATXN2-luciferase reporter cells, luminescence, 24 h; series mostly up to 11.5 µM; activity change, negative = inhibition: at the top concentration. The method in brief:
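A titration, incubated 24 h with reporter cells expressing ATXN2-luciferase. Luminescence (SteadyGlo) gives ATXN2 expression, multiplexed GF-AFC fluorescence gives viability; normalised to DMSO and medium-only wells.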
A general note: Quantitative high-throughput screening tests each substance at several concentrations.
Take `Cc1cccc(Nc2nc(N)nc(CCl)n2)c1C`: the “activity change, negative = inhibition” value was -14.3% (inactive).
As to `Cc1cccc(OCCn2cc(/C=N/NC(=O)c3ccncc3)c3ccccc32)c1`, the “activity change, negative = inhibition” value is -13.1% (inactive).
With `COc1cccc(/C=N/NC(=O)Cn2nc(C)c([N+](=O)[O-])c2C)c1O`, the Potency is 14.1 µM (active).
Turning to `COc1cc2c3nnc(-c4ccc(F)cc4)c-3cn(Cc3ccccc3F)c2cc1OC`, the Potency is 2 µM (active).
On to `Cc1c(OCC(=O)NC2CC(C)(C)NC(C)(C)C2)ccc2c1oc(=O)c1ccccc12`, for which the Potency was 2.82 µM (active).
Take `O=C(N/N=C(\Cc1ncc[nH]1)c1ccccc1)c1cccnc1`: the Potency is 3.16 µM (active).
Still for that read-out and setting: the figure for `CCCCC(=O)NC(c1ccccc1OC)c1ccc2cccnc2c1O` (stereo not drawn) is 2 µM (active).
As to `CCCc1cc(=O)[nH]c(-n2[nH]c3c(c2=O)CCCC3)n1`, the Potency was 15.8 µM (active).
Still for that read-out and setting: the figure for `Cc1ccc(C(C)C)c(OCc2ccc(C(=O)N/N=C/c3cccc(O)c3O)cc2)c1` is 2.82 µM (active).
Still for that read-out and setting: the figure for `COc1ccc(C(NC(C)=O)c2cc(Cl)c3cccnc3c2O)cc1` (stereo not drawn) is 1.78 µM (active); for `CNc1nc2c(N)ncnc2n1[C@H]1O[C@@H](CO)[C@H](O)[C@@H]1O` it is 2.82 µM (active); for `Cn1c(/C=C/c2ccc(Cl)cc2Cl)c([N+](=O)[O-])c(=O)n(C)c1=O` it is 11.2 µM (active).
In the case of `CCCCCC(=O)N/N=C(\C)c1ccccn1`, the Potency is 0.501 µM (active).
In the case of `CCN1CCN(c2ccc(S(=O)(=O)N3CCCCC3)cc2NC(=O)/C=C/c2ccc([N+](=O)[O-])cc2)CC1`, the Potency is 2 µM (active).
As for `CCn1c2ccccc2c2cc(NC(=O)COC(=O)C3CCC(=O)N3)ccc21` (stereo not drawn), the Potency is 11.2 µM (active).
Turning to `CC(=O)N1CCCc2cc(S(=O)(=O)N3CCCC(C(=O)N4CCN(c5cc(C)ccc5C)CC4)C3)ccc21` (stereo not drawn), the Potency was 3.16 µM (active).
With `Cc1ccsc1/C=C/C1=Cc2c(sc(NC(=O)CSc3n[nH]c(N)n3)c2C#N)C(C)(C)C1`, the “activity change, negative = inhibition” value is -14.6% [at 57.5 µM] (inactive).
`COc1ccc(O)c(/C=N/NC(=O)c2ccc(CSc3nc(C)cc(C)n3)cc2)c1`: the Potency was 2.82 µM (active).
As for `O=C(NN=C(c1ccccc1)c1ccccn1)c1ccccc1`, the Potency was 2.24 µM (active).
On the same count and under the same terms, the figure for `O=C(N/N=C/c1ccc([N+](=O)[O-])s1)c1ccccc1` is 12.6 µM (active).
Consider `COc1cc2ccnc(Cc3cccc(OC)c3OC)c2cc1OC`, for which the Potency was 1 µM (active).
Same read-out and setting: the figure for `CCOC(=O)c1ccc2ncc(C(=O)OCC)c(Nc3ccc(N4CCOCC4)cc3)c2c1` is 3.98 µM (active); for `COC(=O)c1cn(NC(=O)c2cc([N+](=O)[O-])ccc2F)c(=O)c2ccccc12` it is 2 µM (active).
In the case of `Cn1cc(C(=O)c2ccc(Cl)cc2Cl)cc1C(=O)N/N=C(\N)COc1ccc(Cl)cc1`, the Potency is 11.2 µM (active).
The same measure, in the same setting: the figure for `CC(C)(C)NCC(=Cc1ccccc1)C(=O)c1ccccc1` is 1.41 µM (active); for `O=C(CNC(=O)c1ccccc1F)N/N=C/c1cc(Br)ccc1OC(=O)/C=C/c1ccco1` it is 11.2 µM (active).
As for `COc1ccc(N=Cc2cc3c(cc2O)OC(N)=C(C#N)C3c2ccccc2)cc1` (stereo not drawn), the “activity change, negative = inhibition” value was -25.5% (inactive).
Turning to `CC[C@]12c3[nH]c4ccc(Cl)cc4c3CCN1C(=O)[C@@H](CC(=O)NCC13CC4CC(CC(C4)C1)C3)C[C@@H]2C(=O)N1CCN(C(=O)c2ccco2)CC1`, the Potency was 3.55 µM (active).
`O=S(=O)(c1ccccc1)N1CCN(c2ccnc3cc(Cl)ccc23)CC1`: the Potency was 25.1 µM (active).
As for `Cc1cc(C(=O)N/N=C/c2cc(Br)cc(Br)c2OC(=O)c2cccc(F)c2)n[nH]1`, the Potency is 3.16 µM (active).
Regarding `CCc1ccccc1OCC(=O)Nc1nc(-c2cccnc2)cs1`, the Potency is 14.1 µM (active).
For the compound `COc1ccc(CC(=O)N/N=C(\C)c2ccccn2)cc1`, the Potency is 11.2 µM (active).
With `COc1ccc(-c2cc(CNc3nc(NC(C)C)nc4cc(-c5ccccc5)sc34)on2)cc1`, the Potency is 11.2 µM (active).
For `C(=NN1CCCCCC1)c1ccc2ccccc2n1`, the “activity change, negative = inhibition” value is -96.8% [at 57.5 µM] (inactive).
As to `Cc1ccnc(N2C(=O)c3cccc4c([N+](=O)[O-])ccc(c34)C2=O)c1`, the Potency is 28.2 µM (active).
For the compound `NS(=O)(=O)c1ccc(CCNc2nn3c(-c4cccc(OC(F)(F)F)c4)cnc3s2)cc1`, the Potency is 3.55 µM (active).
Turning to `Cc1nc2c(OCc3cc(Cl)cc(Cl)c3)cccn2c1N(C)C(=O)CCC1CCCC1`, the Potency was 22.4 µM (active).
For the compound `COc1ccccc1-n1c(-c2ccccc2)c[n+]2c1CCc1ccccc1-2`, the Potency was 7.94 µM (active).
For `CN(C)C(=O)CSc1nc(-c2ccccc2)nc2c1CCCC2`, the Potency was 17.8 µM (active).
Regarding `CCOC(=O)c1c(NC(=O)COC(=O)c2ccccc2NC)sc(C(=O)N(C)C)c1C`, the “activity change, negative = inhibition” value is -24% (inactive).
Turning to `O=C(c1cnc(N2CCN(c3ccccn3)CC2)c2ccccc12)N1CCN(c2cccc(Cl)c2)CC1`, the Potency is 6.31 µM (active).
Turning to `COC(=O)[C@H]1C[C@H](OC(=O)NC2CC2)[C@@]2(O)CN(S(=O)(=O)c3ccc(C)cc3)CC2[C@H]1C(=O)OC` (stereo partly drawn), the “activity change, negative = inhibition” value was 11.1% (inactive).
Take `COc1ccc(CC(N)c2csc(NC(=O)c3ccccc3OC)n2)cc1` (stereo not drawn): the “activity change, negative = inhibition” value is -21.7% [at 57.5 µM] (inactive).
`CC(=O)c1cccc(-c2csc3ncnc(Sc4nnnn4C)c23)c1`: the Potency was 11.2 µM (active).
Take `O=C(c1cccc(Cl)c1)c1nn(-c2ccccc2)c(=O)cc1C(F)(F)F`: the Potency was 31.6 µM (active).
Turning to `Cc1cc(NC(=O)/C=C/C(=O)N(c2ccccc2C)C(C(=O)NC2CCCC2)c2ccc(F)cc2)no1` (stereo not drawn), the Potency is 3.55 µM (active).
With `Cn1ncc2c(Nc3cccc(Cl)c3)nc(Nc3cccc(Cl)c3)nc21`, the Potency was 28.2 µM (active).
Same read-out and setting: the figure for `Nc1ccn([C@@H]2O[C@H](CO)[C@@H](O)C2O)c(=O)n1` (stereo partly drawn) is 3.55 µM (active); for `Oc1c(C(c2ccccn2)N2CCCCC2)cc(Cl)c2cccnc12` (stereo not drawn) it is 15.8 µM (active); for `Oc1ccc(Cl)c2cccnc12` it is 28.2 µM (active).
Take `CCN(CC)CCNC1=NCCn2c1cc1cc(OC)ccc12`: the Potency was 1.78 µM (active).
In the case of `COC(=O)C(Cc1ccc(O)cc1)NC(=O)C(C)Oc1ccccc1` (stereo not drawn), the “activity change, negative = inhibition” value is -11.3% [at 57.5 µM] (inactive).
`COc1ccc(/C=C/C(O)=C2/C(=O)N(C)C3(C)CC2c2ccccc2O3)cc1` (stereo not drawn): the Potency is 20 µM (active).
As to `Cc1nnc(SC(C)C(=O)Nc2ccc(Cl)cn2)n1Cc1ccccc1` (stereo not drawn), the “activity change, negative = inhibition” value was -20.6% [at 57.5 µM] (inactive).
As for `CCOc1ccc(NS(=O)(=O)c2ccc(C(=O)NNC(=O)c3ccccc3O)cc2)cc1`, the Potency was 15.8 µM (active).
On the same count and under the same terms, the figure for `Cc1ccc(Nc2c(-c3ccccn3)nc3cc(C)ccn23)cc1` is 3.55 µM (active); for `Cc1cc(NCc2ccccn2)n2nc(C)c(-c3ccc(Cl)cc3)c2n1` it is 15.8 µM (active).
Turning to `CCN1CCN(CCCNC(=O)c2ccc(/C=C3/Sc4ccccc4N(Cc4ccccc4F)C3=O)cc2)CC1`, the Potency was 28.2 µM (active).
On the same count and under the same terms, the figure for `O=c1c2c(-c3ccccc3)csc2nc2c3ccccc3c(NCCN3CCOCC3)nn12` is 3.16 µM (active).
Turning to `O=C(NC1=CC(=O)c2ccccc2C1=O)c1ccccc1`, the Potency is 14.1 µM (active).
Consider `CC1CCN(Cc2c(C(=O)N/N=C/c3ccccc3O)nnn2-c2nonc2N)CC1`, for which the Potency was 1.78 µM (active).
On to `NC(COCc1ccccc1)c1csc(Nc2ccc(C(F)(F)F)cn2)n1` (stereo not drawn), for which the Potency is 31.6 µM (active).
Same read-out and setting: the figure for `Nc1cccc2nc3ccccc3cc12` is 7.94 µM (active); for `O=C(Nc1nc(-c2ccccn2)cs1)c1ccc(F)c(S(=O)(=O)N2CCOCC2)c1` it is 1.78 µM (active).
Turning to `CCCCCCn1c2c(c(=N)c3c1CCC3)CCC2`, the Potency was 3.98 µM (active).
`Cc1cnc(NC(=O)CN2CCN(c3ccccn3)CC2)s1`: the Potency was 5.62 µM (active).
For `Cc1ccc(C(C)C)c(OCc2ccc(C(=O)N/N=C/c3ccc(O)cc3O)cc2)c1`, the Potency is 1.58 µM (active).
With `COc1ccccc1N1CCN(Cc2cc(Br)c(O)c3ncccc23)CC1`, the Potency is 3.55 µM (active).
For `COc1cc(NS(=O)(=O)c2ccc(N/C=C(\C#N)c3nc4cc(Cl)ccc4o3)cc2)nc(OC)n1`, the Potency is 3.98 µM (active).
Turning to `COc1ccc(-c2csc3ncnc(Sc4nnnn4C)c23)cc1`, the Potency was 3.16 µM (active).
For the compound `Cc1cc(C)c(S(=O)(=O)/N=C2\C=C(Nc3ccc(C(=O)O)cc3)C(=O)c3ccccc32)c(C)c1`, the Potency is 1.78 µM (active).
Still for that read-out and setting: the figure for `CCCC(=O)NC(c1ccc(C)cc1)c1ccc2cccnc2c1O` (stereo not drawn) is 1.58 µM (active); for `O=C(CSc1n[nH]c(-c2ccccn2)n1)Nc1ccc(Cl)cc1` it is 1.26 µM (active).
`COc1ccc(C(=O)N/N=C/c2cc(Br)ccc2O)cc1OC`: the Potency was 3.16 µM (active).
With `CC(C(=O)c1ccc(-c2ccccc2)cc1)[n+]1cccc(NC(=O)c2ccccc2)c1` (stereo not drawn), the “activity change, negative = inhibition” value is -17.3% (inactive).
With `Cc1cc(C)c2c(N)c3cccc(C)c3nc2n1`, the Potency is 10 µM (active).
On to `CCn1c2ccccc2c2cc(/C=N/n3cnnc3)ccc21`, for which the Potency was 1.58 µM (active).
Turning to `CN(C(=O)c1cnc(N2CCN(c3ncccn3)CC2)c2ccccc12)c1ccc(Cl)cc1`, the Potency is 28.2 µM (active).
The same measure, in the same setting: the figure for `c1ccc(-c2nnc(-c3ccccn3)nc2NC2CCCCC2)cc1` is 1.12 µM (active); for `CCN(CC)c1ccc(/C=N/NC(=O)c2cccc(S(=O)(=O)N3CCOCC3)c2)c(O)c1` it is 0.891 µM (active).
For `COc1cccc(NC(=S)/C(=C(\[O-])c2cc(C)n(-c3ccccc3F)c2C)[n+]2ccc(N(C)C)cc2)c1`, the Potency was 15.8 µM (active).
Turning to `O=C(N/N=C/c1cc(Br)cc([N+](=O)[O-])c1O)c1ccc(NC(=O)c2ccc(F)cc2)cc1`, the Potency was 3.16 µM (active).
Take `C/[N+]([O-])=C\c1cccc(OCCN2CCN(c3ncc(C(F)(F)F)cc3Cl)CC2)c1`: the “activity change, negative = inhibition” value was -26.9% (inactive).
Turning to `CC(=O)Nc1cc(-c2ccc(C(=O)NC3CC3)cc2)cn2c(-c3cccc(C(C)=O)c3)cnc12`, the “activity change, negative = inhibition” value was -13.8% [at 57.5 µM] (inactive).
As for `O=C(CSC1=NNC(c2ccccn2)S1)Nc1ccc(C(F)(F)F)cc1` (stereo not drawn), the Potency was 28.2 µM (active).
On to `C/C(=N\N=C(N)N)c1ccc(Cl)cc1Cl`, for which the Potency is 15.8 µM (active).
Still for that read-out and setting: the figure for `Cn1nnnc1Sc1ncnc2scc(-c3ccc[nH]3)c12` is 28.2 µM (active).
Take `Cc1ccc(/C=C2\SC(=S)N(CCCC(=O)Nc3cccnc3)C2=O)cc1`: the Potency was 2.24 µM (active).
